Tau fluor counter: counter-screen for tau fibril formation inhibitors; tau K18 P301L Alexa594 fluorescence, heparin fibrillization; Potency, µM (titrated, usually from 57.7 µM), inactives show at the top dose activity change, negative = decrease; 280,000 compounds, 0.93% hits; active means well fitted curve in the direction sought with a large enough effect; inconclusive means small, poorly fitted or top-dose-only effect, or another doubt; inactive means no such curve, though single readings can be large; an effect the other way counts as inactive or inconclusive; further: nearly all actives have a fitted effect of over 55% in size
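Human tau K18 P301L (15 uM unlabeled, 0.24 uM Alexa 594-labeled) in 100 mM sodium acetate pH 7 with 20 uM heparin, 6 hr at 37 C. ThT 30 uM added, 1 hr ambient; Alexa 594 FP and total fluorescence read at 555/632 nm.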
JMJD2E inh: JMJD2E (human) inhibition | B2RXH2 | JMJD2E catalytic domain, FDH-coupled NADH fluorescence (FDH is formaldehyde dehydrogenase) | Potency, µM (titrated, usually from 57.1 µM), for inactives: at the highest dose activity change, negative = inhibition, actives largely listed as inhibitors | 230,000 compounds, 1.6% hits | AID 2147;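 further: 0% = wells with enzyme and -100% = buffer wells without enzyme; nearly all actives have a fitted effect of over 50% in size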
Tau fibril FP: inhibitors of human tau fibril formation; P10636; K18 P301L tau heparin fibrillization, Alexa594 FP, 6 h; 280,000 compounds, 0.39% hits; Potency, µM (top dose mostly 57.7 µM), for the others: at the top dose activity, negative = inhibition, most hits filed as inhibitors; active means well fitted curve in the direction sought with a large enough effect; inconclusive means small, poorly fitted or top-dose-only effect, or another doubt; inactive means no such curve, though single readings can be large; an effect the other way counts as inactive or inconclusive; further: nearly all actives have a fitted effect of over 55% in size
Target sequence (P10636 561-689 P618L limits assumed): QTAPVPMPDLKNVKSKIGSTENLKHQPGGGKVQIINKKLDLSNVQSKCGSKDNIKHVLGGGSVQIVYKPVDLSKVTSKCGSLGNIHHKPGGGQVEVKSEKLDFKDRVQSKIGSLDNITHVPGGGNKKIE
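Human tau K18 […] P301L fragment, 15 uM unlabeled plus 0.24 uM Alexa 594-labeled tau (final), with compound and 20 uM heparin in 100 mM sodium acetate pH 7; 6 hr at 37 C, then Alexa 594 FP read.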
Tau fibril ThT: blocks human tau fibril formation measured by thioflavin T; P10636; recombinant tau K18 P301L (four-repeat tau fragment), heparin-induced fibrillization, ThT fluorescence; Potency, µM (highest dose often 57.4 µM), for the others: at the top dose activity, negative = inhibition, most hits filed as inhibitors; 270,000 compounds, 2.1% hits; active means well fitted curve in the direction sought with a large enough effect; inconclusive means small, poorly fitted or top-dose-only effect, or another doubt; inactive means no such curve, though single readings can be large; an effect the other way counts as inactive or inconclusive; further: nearly all actives have a fitted effect of over 55% in size
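In this qHTS, human K18 P301L tau is incubated with compound and heparin for 6 hr at 37 C, and Thioflavin T fluorescence then reports fibril load.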
HPGD block: blocks human HPGD enzyme activity. AID 894. 150,000 compounds, 4.3% hits. purified HPGD, NADH fluorescence kinetic, PGE2 substrate. Potency, µM, for inactives: at the highest dose activity change, negative = inhibition, most hits filed as inhibitors. P15428
Target sequence (P15428 whole entry, looked up): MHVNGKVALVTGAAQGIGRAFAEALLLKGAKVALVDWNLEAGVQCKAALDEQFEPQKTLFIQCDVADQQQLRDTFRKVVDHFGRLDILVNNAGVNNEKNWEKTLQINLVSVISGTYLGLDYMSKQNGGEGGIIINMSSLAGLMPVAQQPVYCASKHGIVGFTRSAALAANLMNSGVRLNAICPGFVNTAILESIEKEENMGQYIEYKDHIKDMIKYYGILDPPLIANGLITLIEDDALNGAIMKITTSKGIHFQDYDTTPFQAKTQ
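20 nM HPGD preincubated 15 min at room temperature with compound in 50 mM Tris-HCl pH 8, 0.01% Tween 20. Started with 1 mM NAD+ and 30 uM prostaglandin E2; NADH fluorescence (360/450 nm) read 5 times over 30-s intervals, last minus first.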
ALDH1A1 inh: ALDH1A1 (human) enzyme inhibition; Potency, µM (highest dose often 75.3 µM), for inactives: top-dose activity, negative = inhibition, usual class: inhibitors; Purified ALDH1A1, NADH fluorescence, propionaldehyde substrate; AID 1030; P00352; 220,000 compounds, 7.3% hits;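 further: plate controls were no enzyme wells and a reference inhibitor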
* hit, by the source's call; ? = inconclusive; / = no result shown; ! = not active in a repeat; [ ] = dose if it differs, or a comment. The list is not random: actives were taken first. Their share in the collection is about 9.9%. Unless noted, the call rests on the fitted dose curve; in most records, active means well fitted inhibition curve with a large enough effect (not every such curve was filed as active); inconclusive means small, poorly fitted or top-dose-only effect, or another doubt; inactive means no such curve, though single readings can be large or run the other way. Unless noted, on the % scale 0 is the no-effect control and ±100 the full control effect; potency means the concentration at half of the fitted maximal effect.

SMILES	Tau fluor counter	JMJD2E inh	Tau fibril FP	Tau fibril ThT	HPGD block	ALDH1A1 inh
Cc1ccc(-c2onc3ccc(C=O)cc23)cc1	?	?	?	25µM*	?	?
COc1ccccc1NS(=O)(=O)c1cc(N2Cc3ccccc3C2=N)ccc1N1CCOCC1	-14%	-11%	-3%	-16%	/	8.9µM*
O=C(N/N=C/C(Cl)=C/c1ccc([N+](=O)[O-])cc1)C(=O)Nc1ccc(C(=O)O)cc1	-28%	-9%	0%	3.5µM*	/	-5%
CCCN1C(=O)/C(=N\OCC(=O)NCC(F)(F)F)c2ccccc21	-9%	?	-3%	-11%	-17%	1.3µM*
COCCn1c(SCC(=O)Nc2ncc(C)s2)nc2sc3c(c2c1=O)CCC3	-7%	1%	0%	?	-10%	-12%
CC1CCN(C2=C(NS(=O)(=O)c3ccccc3)C(=O)c3ccccc3C2=O)CC1	11µM*[quencher]	?	?	13µM*	/	/
CC(c1ccccc1)C1CC(=O)N(Cc2ccco2)C1=O (stereo not given)	-6%	-4%	-10%	-18%	-13%	8.9µM*
CCC(CC)C(=O)Nc1nnc(S(=O)(=O)N2c3ccccc3CC2C)s1 (stereo not given)	-22%	/	-3%	14µM*	/	/
Cc1ccc(CN2C(=O)CCC2C(=O)NC2CCCC2)cc1 (stereo not given)	3%	11%	1%	3%	-9%	3%
CCCn1cc(S(=O)(=O)c2ccc(CC)cc2)c(=O)c2ccccc21	-4%	/	3%	4%	/	/
Nc1cc(-c2ccccc2)nn1S(=O)(=O)c1ccc(Br)cc1	?	-7%	?	-16%	-20%	16µM*
C=CCNc1cnn(CC(C)=O)c(=O)c1Br	-4%	2%	2%	-3%	-8%	10%
Cc1cc(C)n(-c2nc(N(c3ccccc3)c3ccccc3)nc(-n3nc(C)cc3C)n2)n1	3%	-1%	?	20µM*	-30%	7%
CNc1cc([N+](=O)[O-])ccc1N/C=C/C(=O)c1ccc2c(c1)OCO2	-27%	3%	8%	3.5µM*	-16%	13µM*
CCN(CC)C(=O)CC(c1ccccc1)c1ccco1 (stereo not given)	9%	-1%	-3%	-2%	16µM*	-11%
O=C(COc1ccc([N+](=O)[O-])cc1Cl)N1CCOCC1	-1%	-1%	2%	-3%	/	/
COC(=O)[C@@]1(Cc2ccc(F)cc2)[C@H]2c3cc(C(=O)N(C)C)n(Cc4ccc(C(F)(F)F)nc4)c3C[C@H]2CN1C(=O)c1ccccc1	-9%	-14%	-1%	-18%	-14%	-1%
CCCc1nc2c(sc3nc4c(cc32)COC(C)(C)C4)c(=O)n1Cc1ccco1	0%	?	7%	-3%	?	0.89µM*
Cc1ccc(-n2nnnc2CNC(=O)c2ccccc2)cc1C	0%	/	-7%	7%	/	/
CS(=O)(=O)N1CCC2(CC1)CN(Cc1nccs1)C2	/	/	/	/	-9%	2%
COc1ccccc1NC(=O)C1=C(C)Nc2nnnn2C1c1ccc(C(F)(F)F)cc1 (stereo not given)	-22%	/	-5%	-2%	/	/
Clc1ccc(-c2nnc3sc(-c4ccccn4)nn23)cc1	-2%	2%	-3%	-1%	-8%	14%
O=C(c1cccc(F)c1)N1CCN(S(=O)(=O)Cc2ccccc2)CC1	-17%	1%	-2%	/	/	/
O=C(CCCn1c(=S)[nH]c2ccccc2c1=O)N1CCOCC1	-4%	0%	2%	-3%	-21%	0%
CCOc1ccc(NC(=O)/C(=C\c2ccc(OC(C)=O)c(OC)c2)NC(C)=O)cc1	11%	-3%	7%	8%	-14%	10µM*
SMILES	Tau fluor counter	JMJD2E inh	Tau fibril FP	Tau fibril ThT	HPGD block	ALDH1A1 inh
COc1ccc(-c2cc(C(=O)N/N=C/c3ccc(O)cc3)[nH]n2)cc1	/	/	/	/	?	13µM*
Cc1cc(C)c(C)c(S(=O)(=O)N[C@@H](C)C(=O)OCC(N)=O)c1C	-1%	0%	-3%	-3%	/	2%
CCOC(=O)c1c(NC(=S)Nc2ccccc2)sc2c1CCCCC2	-20%	4%	-1%	-16%	-11%	?
O=C(NCc1ccc(Cl)cc1)c1ccc(NC(=O)N2CC3CCCN3c3ccccc32)cc1 (stereo not given)	?	/	13%	-12%	/	/
COc1ccc(C(=O)OCc2c(C)noc2C)cc1	0%	-6%	3%	-3%	/	?
CCC1CN(C(=O)N2CCC(C(=O)Nc3ccccc3F)CC2)c2ccccc2O1 (stereo not given)	2.5µM*[quencher]	/	3%	-6%	/	/
O=C(O)c1cc(/C=C/c2ccc(N3CCOCC3)cc2)nc2ccccc12	-19%	?	11%	?	/	-15%
COc1ccc(CCNC(=O)CSCc2nc(-c3ccc(OC)c(OC)c3)oc2C)cc1OC	-8%	/	4%	-16%	/	/
COc1ccc(C2(C)NC(=O)N(CC(=O)Nc3ccc(S(=O)(=O)N4CCCC4)cc3)C2=O)cc1 (stereo not given)	-14%	-11%	-7%	-4%	/	-10%
CC1=Nc2ccccc2/C1=C/c1sc(=N)n(-c2nccs2)c1O	11µM*[quencher]	0%	?	5µM*	?	?
Cc1ccc(S(=O)(=O)N2CCCCC2C(=O)N2CCN(C)CC2)cc1 (stereo not given)	-21%	5%	?	16µM*	-26%	?
O=C(Nc1ccc(Cl)cc1)/C(=C/c1cccc(O)c1)c1nc2ccccc2s1	?	5%	?	20µM*	-5%	-11%
O=C(NCc1ccccc1)N[C@@H](Cc1c[nH]c2ccccc12)C(=O)O	5%	-4%	7%	-5%	/	-2%
CCOC(=O)c1cc(C(C)(C)C)oc1CNC(=O)c1c(C)oc2c1CCCC2	-7%	-10%	5%	?	-23%	18µM*
c1coc(-c2nnc3sc(C4CCCCC4)nn23)c1	19%	6%	-2%	20%	25µM*	13µM*
O=C1NCCCc2c1oc1ccc(O)cc21	-2%	-8%	-10%	7%	-19%	8.9µM*
Nc1sc(-c2ccccc2)c(Cc2ccccc2)c1C(=O)O	?	-12%	2%	-15%	/	10µM*
COc1cc2[nH]c(=S)n(Cc3ccco3)c(=O)c2cc1OC	-2%	1%	?	1%	-12%	0.79µM*
c1ccc(-c2csc(NC3=NCCCCC3)n2)cc1	-7%	0%	13%	-8%	-12%	-2%
Cn1ccc(-c2ccccc2)n1	2%	1%	6%	-5%	/	5%
O=S(=O)(c1cccc(C(F)(F)F)c1)n1c(/C=C/c2ccccc2)nc2ccccc21	-15%	/	?	3%	/	/
